NS1 inh: inhibitors of influenza NS1 protein function. Potency, µM (series often up to 46.1 µM). hit rate 0.4% among 270,000. AID 2326; also: actives are rising curves; nearly all actives have a fitted effect of over 50% in size
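OD600 was taken as the measure of yeast growth restored by compound in an NS1-expressing S. cerevisiae strain. Cells had been washed out of glucose medium and diluted 1:100 into galactose -URA medium, pH 6.0.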
Cycloheximide cs: affects cycloheximide protein synthesis inhibition readout, counter-screen | cell reporter, cycloheximide protein synthesis inhibition counterscreen | max response, % | hit rate 12% among 300,000; in the data active = max response mostly above about 13%, no sharp cut-off; inactive = mostly below about 14%; also: read at 38.3 µM for the half of the compounds with a filed dose
Shiga inhibitor: inhibitors of Shiga toxin in Vero cells; hit rate 9.2% among 290,000; Vero cells, Shiga toxin protein synthesis inhibition reporter; inhibition, % at 38.7 µM; in the data active = inhibition mostly above about 28%, no sharp cut-off; inactive = mostly below about 43%
LmPK inhibitor: LmPK (Leishmania mexicana) enzyme inhibition | Q27686 | purified LmPK, Kinase-Glo ATP luminescence, 1 h | Potency, µM (doses to about 57.5 µM), most hits filed as inhibitors | hit rate 0.37% among 290,000; active = well fitted curve in the direction sought with a large enough effect; inconclusive = small, poorly fitted or top-dose-only effect, or another doubt; inactive = no such curve, though single readings can be large; an effect the other way counts as inactive or inconclusive
Target sequence (Q27686 whole entry, looked up): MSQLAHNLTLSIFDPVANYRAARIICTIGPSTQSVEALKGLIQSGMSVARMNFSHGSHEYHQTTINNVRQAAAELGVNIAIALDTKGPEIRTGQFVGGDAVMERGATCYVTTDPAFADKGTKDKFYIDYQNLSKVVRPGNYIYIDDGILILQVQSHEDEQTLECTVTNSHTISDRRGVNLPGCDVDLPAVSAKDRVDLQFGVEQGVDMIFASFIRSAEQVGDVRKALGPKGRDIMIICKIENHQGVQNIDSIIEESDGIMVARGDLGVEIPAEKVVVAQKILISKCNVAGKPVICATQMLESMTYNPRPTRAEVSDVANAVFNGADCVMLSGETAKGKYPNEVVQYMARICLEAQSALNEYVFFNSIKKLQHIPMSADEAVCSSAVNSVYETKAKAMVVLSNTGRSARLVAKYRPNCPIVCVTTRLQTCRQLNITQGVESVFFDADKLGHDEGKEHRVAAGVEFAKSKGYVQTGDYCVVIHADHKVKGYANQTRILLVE
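0.1 nM LmPK, 0.5 mM PEP, 0.1 mM ADP; 50 mM imidazole pH 7.2, 7 mM MgCl2, 50 mM KCl; 1 h RT. Kinase-Glo luminescence readout, normalized to no-enzyme (full inhibition) and uninhibited wells.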
SARS PLpro yeast-1: blocks SARS-CoV papain-like protease in a yeast assay; AID 485353; S. cerevisiae expressing SARS-CoV PLpro, growth rescue; hit rate 0.19% among 330,000; Potency, µM (series often up to 32.9 µM), actives largely listed as activators; also: nearly all actives have a fitted effect of over 55% in size
TbPYK inhibitor: T. brucei pyruvate kinase inhibition; Q57TT1; TbPYK enzyme, Kinase-Glo Plus ATP luminescence, 45 min; Potency, µM (doses to about 76.8 µM), hits mostly inhibitors; hit rate 0.12% among 410,000; active = well fitted curve in the direction sought with a large enough effect; inconclusive = small, poorly fitted or top-dose-only effect, or another doubt; inactive = no such curve, though single readings can be large; an effect the other way counts as inactive or inconclusive; also: nearly all actives have a fitted effect of over 50% in size
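T. brucei PYK with substrate was exposed to pin-transferred compounds across a concentration series, then started with 130 uM ADP (final). After 45 min at room temperature, Kinase-Glo Plus luminescence was read, normalized and curve-fitted.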
SARS PLpro yeast-2: Inhibits SARS-CoV PLP in yeast, hit validation. shares compounds with SARS PLpro yeast-1. yeast expressing SARS-CoV PLpro, growth phenotype rescue. calls only. hit rate 19% among 1,000. AID 652038; call rule not given here
Each line names hits and unclear results; the compound was inactive in the other large screens (follow-up assays come after a bar, where shown); ! = repeats disagree. Shown is part of a subset that was picked to be rich in hits. Unless noted, calls follow the shape of the full dose curve.

Cc1cc(Cl)ccc1OCCn1cncn1	none (no result: NS1 inh)
CCc1ccc(NC(=O)Cn2cnc3c(=O)n(C)c(=O)n(C)c32)cc1	none (no result: NS1 inh)
Cc1cccc(NC(=O)CSc2nnc(Cn3cnc4ccccc43)o2)c1	SARS PLpro yeast-1 18µM | SARS PLpro yeast-2 inactive
CC(Sc1n[nH]c(-c2ccccc2F)n1)C(=O)Nc1ccc(S(N)(=O)=O)cc1 (stereo unspecified)	SARS PLpro yeast-1 inconclusive (no result: NS1 inh, Cycloheximide cs, Shiga inhibitor, LmPK inhibitor) | SARS PLpro yeast-2 inactive
CC(C)(C)NC(=O)c1ccnc(C(C)(C)C)c1	none
COc1cccc(/C=N/n2c(C3CCCCC3)n[nH]c2=S)c1O	TbPYK inhibitor inconclusive
CSc1nnc(COc2ccc(C)cc2)n1N	SARS PLpro yeast-1 inconclusive | SARS PLpro yeast-2 inactive
COc1ccc(-c2nn3c(-c4ccccc4)nnc3s2)cc1	none
Cc1cccc(-c2ccc3ncnc(NCc4cccnc4)c3c2)c1	SARS PLpro yeast-1 6.3µM! (no result: NS1 inh, Cycloheximide cs, Shiga inhibitor, LmPK inhibitor) | SARS PLpro yeast-2 inactive
Cc1cnc(NC(=O)CSc2nnc(C)n2N)s1	none
Cn1ncc(Cl)c1C(=O)N/N=C/c1ccccn1	Cycloheximide cs 20, SARS PLpro yeast-1 inconclusive | SARS PLpro yeast-2 active
CC(=O)Oc1ccc(C(=O)[C@H]2[C@H]3C(=O)N(c4ccc5ccccc5c4)C(=O)[C@H]3[C@@H]3C=CC=NN32)cc1	Cycloheximide cs 37, SARS PLpro yeast-1 3.2µM | SARS PLpro yeast-2 inactive
CC(=O)Nc1ccc(S(=O)(=O)NCCC(=O)NCc2ccncc2)cc1	none (no result: NS1 inh, Cycloheximide cs, Shiga inhibitor, LmPK inhibitor)
COc1cccc(CNC(=O)Cn2c(=O)oc3cc(S(=O)(=O)N4CCCCCC4)ccc32)c1	none (no result: NS1 inh, Cycloheximide cs, Shiga inhibitor, LmPK inhibitor, SARS PLpro yeast-1)
O=C(Cc1ccccc1)Nc1nc(-c2ccc(F)c(F)c2)cs1	none
COc1ccc(C(=O)CC(=O)C(=O)Nc2cc(Cl)c(OC)cc2OC)cc1	SARS PLpro yeast-1 inconclusive | SARS PLpro yeast-2 active
O=C(CNC(=O)c1cccs1)OCC(=O)c1ccc(Cl)cc1	none
COc1ccc2nc(C)c3cc(C)oc3c2c1	none
O=C(CCNC(=O)c1ccccc1Cl)N/N=C\c1ccc(O)cc1	none
Cc1occc1C(=O)N/N=C/c1ccc[nH]1	none (no result: NS1 inh, Cycloheximide cs, Shiga inhibitor, LmPK inhibitor, SARS PLpro yeast-1)
CCCn1c(N)c(N(CCOC)C(=O)CSc2cc(C)c3ccccc3n2)c(=O)[nH]c1=O	none (no result: NS1 inh, Cycloheximide cs, Shiga inhibitor, LmPK inhibitor, SARS PLpro yeast-1)
Cc1[nH]n(-c2cccc3ccccc23)c(=O)c1/C=N/NC(=O)c1cccc([N+](=O)[O-])c1	NS1 inh inconclusive, SARS PLpro yeast-1 inconclusive | SARS PLpro yeast-2 active
COc1cccc(/C=C/C(=O)OCC(=O)Nc2ccc(Cl)c(S(=O)(=O)N(C)C)c2)c1	none (no result: NS1 inh)
CCN(Cc1ccccc1)S(=O)(=O)c1ccc(C(=O)N2CCN(c3nc4ccccc4s3)CC2)cc1	SARS PLpro yeast-1 2.8µM | SARS PLpro yeast-2 inactive
CCCCN(C)c1ncnc2c1cnn2-c1cccc(Cl)c1	none (no result: NS1 inh, Cycloheximide cs, Shiga inhibitor, LmPK inhibitor, SARS PLpro yeast-1)
Cc1ccc(NC(=S)Nc2ccc3cn[nH]c3c2)cc1C	SARS PLpro yeast-1 2.5µM | SARS PLpro yeast-2 inconclusive
Cn1cccc1C(=S)N=P(C1CCCCC1)(N1CCOCC1)N1CCOCC1	SARS PLpro yeast-1 2.8µM | SARS PLpro yeast-2 inactive
O=C(CCSc1ccccc1)NCCN1CCOCC1	none
Cc1cccc(-c2ccc3ncnc(NCc4cccs4)c3c2)c1	SARS PLpro yeast-1 6.3µM! (no result: NS1 inh, Cycloheximide cs, Shiga inhibitor, LmPK inhibitor) | SARS PLpro yeast-2 inactive
N#CC1C(=O)NC(N2CCN(c3ccccc3)CC2)=NC12CCCCC2 (stereo unspecified)	NS1 inh inconclusive, SARS PLpro yeast-1 16µM | SARS PLpro yeast-2 inactive
Cc1ccc(Nc2nnc(SC(C)C(=O)Nc3c(C)n(C)n(-c4ccccc4)c3=O)s2)cc1 (stereo unspecified)	SARS PLpro yeast-1 2.8µM | SARS PLpro yeast-2 inactive
Cc1c(NC(=O)COc2ncnc3c(Cl)cc(Cl)cc23)c(=O)n(-c2ccccc2)n1C	SARS PLpro yeast-1 inconclusive | SARS PLpro yeast-2 inactive
CCOc1ccc(Cl)cc1C1CC(=O)Nc2cc(OC)c(OC)c(OC)c21 (stereo unspecified)	none (no result: NS1 inh, Cycloheximide cs, Shiga inhibitor, LmPK inhibitor, SARS PLpro yeast-1)
CCc1ccc(NC(=O)CSc2nccn2C2CCCC2)cc1	none (no result: NS1 inh, Cycloheximide cs, Shiga inhibitor, LmPK inhibitor, SARS PLpro yeast-1)
